The nature of test [1]: CCTE_Shafer_MEA_acute_burst_duration_mean: CCTE's Neural Acute Assay for Mean Burst Duration, Shafer Lab (AID 2284014).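 Also: hits are decreases in mean burst duration relative to DMSO controls.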 An outline of the steps:
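Rat primary cortical neurons on 48-well MEA, treated at DIV 13 or 15 with 0.03-40 uM in at least 3 wells. Value is percent change in mean burst duration, comparing 40 min recordings at 37 C before and during exposure.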

A short description of test [2]: CCTE_Shafer_MEA_acute_per_burst_spike_number_mean: CCTE's Neural Acute Assay for Average Number of Spikes Per Burst, Shafer Lab (AID 2284015).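 Also: hits are decreases in mean spikes per burst versus baseline.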 An outline of the steps: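 Rat primary cortical neurons on 48-well MEAs (DIV 13 or 15) were treated with 0.03-40 uM compound at 37 C. Mean spikes per burst over 40 min were recorded before and after exposure and expressed as percent change from baseline, relative to DMSO.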

Test [3] in a line: CCTE_Shafer_MEA_acute_interburst_interval_mean: CCTE's Neural Acute Assay for Mean Interburst Interval, Shafer Lab (AID 2284016).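 Also: percent change of mean interburst interval versus each well's own pre-dose baseline; curves fitted for decrease in interburst interval relative to DMSO.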 Summed up:
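Rat primary cortical neurons on 48-well MEAs at DIV 13 or 15 were exposed acutely to 0.03-40 uM. Spikes detected at 8x rms noise, 37 C. Mean interburst interval from 40 min recordings expressed as percent change from 40 min pre-treatment baseline.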

A short description of test [4]: CCTE_Shafer_MEA_acute_burst_percentage_mean: CCTE's Neural Acute Assay for Percentage of Spikes in a Burst, Shafer Lab (AID 2284017).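 As to AC50: curve fitted for loss of signal so potency reflects decreased burst percentage.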 Summed up: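 Primary rat cortical neurons on 48-well MEA plates, treated on DIV 13 or 15 at 0.03-40 uM. Spikes detected at 8x rms noise at 37C; percent change from 40-min baseline to 40-min post-dose recording, fitted versus DMSO.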

The nature of test [5]: CCTE_Shafer_MEA_acute_burst_percentage_std: CCTE's Neural Acute Assay for Standard Deviation of Burst Percentage, Shafer Lab (AID 2284018).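 Also: fitted in the negative direction so actives lower burst percentage SD.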 An outline of the steps:
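Rat primary cortical neurons on 48-well MEAs, DIV 13 or 15, 37 C. 40-min baseline then 40-min recording with compound (0.03-40 uM); well-level SD of per-electrode burst spike percentage, expressed as percent change from baseline.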

The nature of test [6]: CCTE_Shafer_MEA_acute_per_network_burst_spike_number_mean: CCTE's Neural Acute Assay for Average Number of Spikes in a Network Burst, Shafer Lab (AID 2284019).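 As to AC50: curve fitted for loss of signal so actives reduce spikes per network burst.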 Summed up: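 Rat primary cortical neurons on 48-well MEA at DIV 13 or 15, 37 C; compounds 0.03-40 uM, at least three wells each. 40-min baseline then 40-min exposure recording; percent change in mean spikes per network burst.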

Test [7] in a line: CCTE_Shafer_MEA_acute_per_network_burst_spike_number_std: CCTE's Neural Acute Assay for Standard Deviation of Number of Spikes in a Network Burst, Shafer Lab (AID 2284020).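 Also: fitted for decrease in spike-number SD versus DMSO so actives lower it.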 An outline of the steps:
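Rat primary cortical neurons on 48-well MEA (16 electrodes/well), treated DIV 13 or 15 at 0.03-40 uM, ≥3 wells per compound. 40 min recordings at 37 C before and after dosing; value is percent change in network-burst spike-number SD, negative direction vs DMSO.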

The nature of test [8]: CCTE_Shafer_MEA_acute_per_network_burst_electrodes_number_mean: CCTE's Neural Acute Assay for Mean Number of Electrodes in a Network Burst, Shafer Lab (AID 2284021).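 Also: curves fitted for decreases only so hits reduce electrodes per burst.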 An outline of the steps: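 Readout: % change in mean electrodes active per network burst, post- vs pre-treatment, each well. Spikes detected at 8x rms noise after 300-5000 Hz band-pass; rat cortical cultures, DIV 13/15, compounds 0.03-40 uM, DMSO baseline.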

A short description of test [9]: CCTE_Shafer_MEA_acute_network_burst_percentage: CCTE's Neural Acute Assay for Percentage of Network Bursts, Shafer Lab (AID 2284022).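 Also: curves fitted for loss so actives lower network burst percentage.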 Summed up: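 Rat cortical cultures, DIV 13/15; 20 min equilibration, 40 min baseline, compound 0.03-40 uM, 40 min recording, 37 C. Spikes: 300-5000 Hz band-pass, threshold 8x rms noise. Readout: % change in network-burst spike fraction; loss direction vs DMSO.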

The target of test [10] is Estrogen receptor (Homo sapiens) (UniProt P03372). Put plainly: CCTE_Deisenroth_AIME_96WELL_LUC_Active: CCTE's 96-well Estrogen Receptor Transactivation Assay with AIME metabolic competence (ERTA luciferase; metabolism positive), Deisenroth Lab (AID 2284023; active = hit-call score of the fitted dose curve at least 0.9, where 1 is the maximum). An outline of the steps:
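Chemicals pre-incubated 2 h with alginate-immobilized phenobarbital/beta-naphthoflavone-induced male Sprague Dawley rat liver S9, then medium transferred to VM7Luc4E2 cells for 24 h luciferase read-out. 10-point series 0.002 - 200 uM; fitted relative to 17beta-estradiol.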

The results in this text go back to PubChem BioAssay (EPA / NIEHS).

Each structure is given as a SMILES string. Inconclusive results are not listed. Activity calls are given as the source filed them. The calls were made as follows, unless noted: active = hit-call score of the fitted dose curve at least 0.9, where 1 is the maximum; inactive = score below 0.9.

Sequence of Estrogen receptor (Homo sapiens) (P03372 whole entry, looked up): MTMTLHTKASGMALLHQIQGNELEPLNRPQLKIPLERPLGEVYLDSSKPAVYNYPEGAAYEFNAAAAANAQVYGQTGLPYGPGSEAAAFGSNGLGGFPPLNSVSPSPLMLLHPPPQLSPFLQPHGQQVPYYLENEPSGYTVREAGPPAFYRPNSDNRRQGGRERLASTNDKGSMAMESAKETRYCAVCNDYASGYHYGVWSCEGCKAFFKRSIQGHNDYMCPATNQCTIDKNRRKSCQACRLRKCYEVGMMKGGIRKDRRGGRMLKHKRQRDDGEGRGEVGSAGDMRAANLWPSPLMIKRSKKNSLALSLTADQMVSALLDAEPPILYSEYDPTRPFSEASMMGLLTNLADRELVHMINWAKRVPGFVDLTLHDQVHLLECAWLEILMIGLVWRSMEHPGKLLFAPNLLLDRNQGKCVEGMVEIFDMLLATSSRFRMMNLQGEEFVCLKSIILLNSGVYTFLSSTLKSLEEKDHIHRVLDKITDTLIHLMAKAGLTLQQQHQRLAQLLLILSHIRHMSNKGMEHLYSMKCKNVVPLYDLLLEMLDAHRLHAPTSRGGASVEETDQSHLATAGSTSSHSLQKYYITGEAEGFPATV

On to `CC[C@H](C)C(=O)O[C@H]1C[C@H](O)C=C2C=C[C@H](C)[C@H](CC[C@@H](O)C[C@@H](O)CC(=O)O)[C@H]21`, for which the compound was classed as inactive in test [1], in test [2], in test [3], in test [4], in [5] and in test [6]. In addition, the compound was classed as inactive in test [7], in [8] and in test [9].
One may read the AC50 as the midpoint of the concentration-response curve, whichever way the signal moves. `CC(C)C(=O)Nc1ccc([N+](=O)[O-])c(C(F)(F)F)c1`: the outcome in test [1], in test [5], in [6] and in test [8] was inactive. Further, the AC50 was 4.66 µM (active) in test [2]; 30.8 µM (active) in test [3]; 6.55 µM (active) in test [4]; 5.47 µM (active) in [7]; 34.4 µM (active) in test [9].
On to `COc1cc(C(C)C)c2c(c1)S(=O)(=O)N(COc1cc(=O)n3cccc(OCCN4CCCCC4)c3n1)C2=O`, for which the results for the AC50 in [1], in [5] and in [7] were 5 µM (active), 7.87 µM (active) and 1.03 µM (active), respectively. The call in [2], in test [3], in test [4], in [6], in test [8] and in test [9] was inactive.
`Cn1c(=O)c2[nH]cnc2n(C)c1=O`: the call in test [1], in test [2], in test [3], in [4], in test [5] and in [6] was inactive. The call in [7], in test [8] and in test [9] was inactive.
Turning to `c1ccc2cc3ccccc3cc2c1`, the call in [1], in [2], in test [3], in [4], in test [5] and in test [6] was inactive. In addition, the result in test [7] and in test [8] was inactive. Moreover, in [9], the AC50 is 0.003 µM (active).
With `COc1cc2c(c(OC)c1OC)-c1ccc(OC)c(=O)cc1[C@@H](NC(C)=O)CC2`, the outcome in [1], in [2], in test [3], in [4], in [5] and in test [6] was inactive. Besides, the result in test [7] was inactive. Also, the AC50 in test [8] is 31.6 µM (active); in test [9], 4.03 µM (active).
In the case of `CCN(CC)C(=S)SSC(=S)N(CC)CC`, in test [10], the result was inactive.
For the compound `COCc1nnc(-c2ccc[n+]([O-])c2)n1-c1c(Cl)c(Cl)cc2[nH]c(=O)c(=O)[nH]c12`, the result in test [1], in test [5] and in [8] was inactive. The AC50 in test [2] was 8.06 µM (active); in test [3], 30 µM (active); in test [4] it was 17.2 µM (active); in test [6], 4.76 µM (active); in test [7], 10.9 µM (active); in test [9], 29.2 µM (active).
Turning to `Cc1ncc([C@@H](CCCCCCc2ccc3c(n2)NCCC3)CC(=O)O)cn1`, the call in [1], in test [2], in test [3], in test [4], in [5] and in test [6] was inactive. Besides, the compound was called inactive in [7], in [8] and in test [9].
Consider `C=CCc1cc(S(=O)(=O)c2ccc(O)c(CC=C)c2)ccc1O`, for which the outcome in test [1], in [2], in test [3], in test [4], in test [5] and in test [6] was inactive. Moreover, the compound was called inactive in test [7], in test [8] and in test [9].
Regarding `c1ccc(C(O[C@@H]2CCCN(CCc3ccc4c(c3)OCO4)C2)c2ccccc2)cc1`, the outcome in test [1], in test [2], in test [4], in [5], in test [7] and in test [8] was inactive. The compound was called inactive in test [9]. Moreover, the AC50 in test [3] was 4.15 µM (active); in test [6] it was 4.49 µM (active).
Turning to `O=S(=O)(O)c1ccc(N=Nc2c(O)ccc3cc(S(=O)(=O)O)ccc23)cc1`, the outcome in [1], in test [2], in [3], in [4], in [5] and in test [6] was inactive. In addition, the call in [7], in [8] and in test [9] was inactive.
On to `CCCCC(CC)C(=O)OCCOCCOCCOC(=O)C(CC)CCCC` (stereo not drawn), for which the compound was classed as inactive in [1], in [2], in test [3], in [4], in test [5] and in test [6]. Moreover, the result in test [7], in test [8] and in test [9] was inactive.
For `OC(CCl)CCl`, the result in test [1], in [2], in test [3], in [4], in test [5] and in test [6] was inactive. In addition, the outcome in test [7], in test [8] and in test [9] was inactive.
In the case of `OCc1ccccc1`, the result in test [1], in test [2], in test [3], in test [4], in [5] and in [6] was inactive. The compound was called inactive in test [7], in test [8] and in [9].
As to `CCCCCCCC1CCC(=O)O1` (stereo not drawn), the call in [1], in [2], in test [3], in [5], in [6] and in test [7] was inactive. In addition, the result in test [8] and in test [9] was inactive. Moreover, the AC50 in [4] was 20 µM (active).
For `CCCc1ccccc1`, the result in test [1], in test [2], in test [3], in test [4], in test [5] and in [6] was inactive. Also, the call in test [7], in [8] and in test [9] was inactive.
`CCc1ccc(O)c(C(C)(C)C)c1`: the AC50 in [1] is 30 µM (active); in [2] it was 30.3 µM (active); in test [4] it was 2.12 µM (active); in [5] it was 20 µM (active); in [6], 35.3 µM (active); in test [8] it was 35 µM (active). In addition, the outcome in test [3], in [7] and in test [9] was inactive.
Regarding `CCCCCCCC/C=C\CCCCCCCC(=O)OC[C@@H](O)[C@H]1OC[C@H](O)[C@H]1O`, the compound was called inactive in test [1], in test [2], in test [3], in test [4], in test [5] and in test [6]. Moreover, the call in test [7], in [8] and in [9] was inactive.
